Screening data deposited in PubChem by ICCB-Longwood Screening Facility, Harvard Medical School.
The sample as a whole holds a higher share of hits than the screen did.
HCMV UL50-53 inh – inhibitors of HCMV UL50-UL53 nuclear egress complex interaction; hit rate 0.15% among 190,000; AID 1918969; HTRF UL50-UL53 interaction, normalized percent inhibition; inhibition, % (test concentration not listed); in the data active = inhibition above about 27%, passing the limit was not always enough
Sa growth inh – blocks Staphylococcus aureus growth | AID 720641 | hit rate 0.53% among 170,000 | relative growth, % (concentration not given with the values) | S. aureus RN4220 growth, OD600, 20 h, 42 °C; stronger effect = lower value;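 active = relative growth at most 50% at the other temperature and 20+ points below 30 °C, or under 10% at both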
S aureus helic – S. aureus DNA helicase inhibition. purified S. aureus helicase, fluorescence unwinding assay. inhibition, % (no concentration beside the values). hit rate 0.05% among 120,000. AID 485395; in the data active = inhibition above about 25%, passing the limit was not always enough
Each line names hits and unclear results; the compound was inactive in the other large screens; ! = not confirmed by another sample.

O=S(=O)(/N=C\c1cc(Br)ccc1O)c1cccs1	none
COc1cc(C=C2C(=O)NC(=O)NC2=O)cc(Cl)c1OCc1ccc(Cl)cc1	HCMV UL50-53 inh 72 (no result: Sa growth inh, S aureus helic)
O=c1oc2ccc(Cl)cc2c(=O)n1-c1cccc(C(F)(F)F)c1	Sa growth inh -0.7 (no result: HCMV UL50-53 inh)
Cc1ccnc(NC(c2ccc(Cl)cc2)c2c(C)[nH]c3ccccc23)c1 (centres undefined)	none (no result: HCMV UL50-53 inh)
COc1ccc(C(=O)CC(=O)c2ccccc2O)cc1	none
c1ccc2cc(C3=NCCN3)ncc2c1	none (no result: Sa growth inh, S aureus helic)
O=C1c2ccccc2C(=O)N1COc1cccc2cccnc12	none
Cc1oc2c(c1C(=O)NC1CCCC1)C(=O)c1ccccc1C2=O	Sa growth inh 3.9 (no result: HCMV UL50-53 inh)
COc1ccc(-c2cc(C)no2)cc1S(=O)(=O)NC1CCN(Cc2ccccc2)CC1	none (no result: Sa growth inh, S aureus helic)
Cc1cc(Br)ccc1NC(=O)c1ccccn1	none (no result: HCMV UL50-53 inh)
COc1cc(C=C2C(=O)NC(=O)NC2=O)cc(Br)c1OCc1ccccc1Cl	none (no result: Sa growth inh, S aureus helic)
NCC1OC(O[C@@H]2[C@H](O)C(OC3C(O)C(N)CC(N)C3OC3OC(CO)C(O)C(O)C3N)O[C@@H]2CO)C(N)C(O)C1O (some centres undefined)	none (no result: Sa growth inh, S aureus helic)
CCN(CC)CC(O)COc1ccc(C(C)(C)CC)cc1C(C)(C)CC (centres undefined)	Sa growth inh -0.7 (no result: HCMV UL50-53 inh)
CCOc1ccc(S(=O)(=O)Nc2cc(Cl)c(O)c3ccccc23)cc1	HCMV UL50-53 inh 59 (no result: Sa growth inh)
NC(=O)CSc1ccc2nnc(-c3ccccc3)n2n1	none (no result: Sa growth inh)
O=C(Nc1ccc(Cl)c(Cl)c1)OCc1cccnc1	Sa growth inh 8.0
Nc1c(Br)cc(Br)c2cccnc12	HCMV UL50-53 inh 58
COC(=O)c1nc2ccccc2n1Cc1ccc(C)cc1	Sa growth inh 45
COc1ccc(-c2nc(CN(C)Cc3cccs3)cs2)cc1OC	none
Cn1nc(C(=O)OCc2cc(Cl)c3c(c2)OCO3)c2ccccc2c1=O	none
CCCCC(CO)NC(C)CCc1ccc(OC)cc1 (centres undefined)	none (no result: Sa growth inh, S aureus helic)
Sc1nc2c(Cl)c(Cl)c(Cl)cc2o1	Sa growth inh -0.8
COc1ccccc1NC(=O)n1ncc2ccccc21	none (no result: Sa growth inh, S aureus helic)
c1ccc(Nc2ncnc3ccccc23)cc1	none
CCCc1nc2c3ccccc3nc(=S)n2[nH]1	Sa growth inh 1.7
O=C(NC1CCN(Cc2ccccc2)CC1)C1CCN(c2ccc(-c3ccccc3)nn2)CC1	HCMV UL50-53 inh 29 (no result: Sa growth inh, S aureus helic)
O=C(O)CC(N=C1NS(=O)(=O)c2ccccc21)c1ccc(Cl)cc1 (centres undefined)	none
COc1ccc(N2C(=O)CC(Sc3nc(N)c(C#N)c(-c4ccccc4)c3C#N)C2=O)cc1 (centres undefined)	none (no result: Sa growth inh, S aureus helic)
Cc1ccc(NC(=O)c2nnc(CCC(=O)NCc3ccccn3)s2)cc1	none (no result: Sa growth inh, S aureus helic)
Cc1nnc(NC(=O)c2ccc(S(=O)(=O)N(CC(C)C)CC(C)C)cc2)o1	Sa growth inh 0.2
Nc1cccnc1Nc1ccccc1	Sa growth inh 6.4
O=C(CC(=O)c1c(F)cccc1F)c1ccccc1O	none (no result: S aureus helic)
Cc1cc2nc(C)c(=O)n(Cc3ccc(C(=O)NCCc4c[nH]c5ccccc45)cc3)c2cc1C	none (no result: Sa growth inh, S aureus helic)
CCOc1nc2cccnc2n(CC(=O)Nc2ccccc2OC)c1=O	none (no result: Sa growth inh, S aureus helic)
CCCCCc1ccc(C(=O)CCN(C)C)cc1	Sa growth inh -0.1
N#Cc1cc2c(cc1C#N)N(Cc1ccccc1)CCN2Cc1ccccc1	none (no result: HCMV UL50-53 inh)
CC(C)CN(CC(C)C)S(=O)(=O)c1ccc(C(=O)O)cc1	none
Oc1ccc(Cl)cc1Sc1cc(Cl)ccc1O	Sa growth inh 3.6
CCn1cc(C(=O)NCc2cccnc2)c(=O)c2cc(S(=O)(=O)N3CCCC3)ccc21	none
CCc1ccc(-n2c(=O)c3cccnc3n2CC(=O)NCCC2=CCCCC2)cc1	none (no result: Sa growth inh, S aureus helic)
COc1ccccc1OCCOc1c(Br)cc(C=C2C(=O)NC(=O)NC2=O)cc1OC	none (no result: Sa growth inh, S aureus helic)
Cc1ccc(SC(=O)c2ccno2)cc1	none (no result: S aureus helic)
CCOC(=O)CCn1cc(F)c(=O)[nH]c1=O	none (no result: HCMV UL50-53 inh)
O=C(NCCc1cccs1)c1ccc(OC(F)(F)F)cc1	none (no result: S aureus helic)
Cc1ccc(-n2c(=O)oc3ccc(Cl)cc3c2=O)cc1	none
Cc1ccc(Cn2c(C(C)O)nc3ccccc32)cc1 (centres undefined)	none (no result: Sa growth inh)
CCN1CCN(c2cc3c(cc2F)c(=O)c(C(=O)O)cn3C2CC2)CC1	Sa growth inh -0.9 (no result: S aureus helic)
COc1ccccc1N1C(=S)SC2CS(=O)(=O)CC21 (centres undefined)	none
Cc1ccc(-c2nnc(Nc3ccc(S(=O)(=O)Nc4nccs4)cc3)c3ccccc23)cc1	none (no result: Sa growth inh, S aureus helic)
COC(=O)c1c(C)[nH]c(C(=O)CN(C)CC(=O)Nc2c(C)cc(C)cc2C)c1C	S aureus helic 30
COc1ccccc1NC(=O)Nc1ccnn1C1CCCCC1	none
O=C(CSc1ccc2nnc(-c3ccccc3)n2n1)NC1CCCC1	HCMV UL50-53 inh 34
CCOC(=O)N=c1oc2cc(Cl)c(Cl)cc2o1	none
CCc1ccccc1-n1c(-c2ccc(Cl)cc2)cn2c3c(=O)n(C)c(=O)n(C)c3nc12	none (no result: Sa growth inh, S aureus helic)
CSc1nnc(CNC(=O)NCc2ccccc2)n1C(C)C	none
c1cc2cc(C3=NCCN3)ccc2cc1C1=NCCN1	S aureus helic 46
C=CCOc1ccc(C(=O)N(Cc2ccccc2)C2CCS(=O)(=O)C2)cc1 (centres undefined)	none
CCCCC1Oc2ccc(Cl)cc2NC1=O (centres undefined)	none (no result: Sa growth inh, S aureus helic)
CN(C1CCCCC1)S(=O)(=O)c1ccc2c(c1)CCN2C(=O)CCC(=O)N1CCOCC1	none (no result: Sa growth inh, S aureus helic)
Cc1ccc(-n2[nH]c(C)c(N=Nc3cccc(-c4cccc(C(=O)O)c4)c3O)c2=O)cc1C	HCMV UL50-53 inh 80 (no result: Sa growth inh, S aureus helic)
CSc1nc(-c2ccccc2)nc(Nc2ccccc2)c1C#N	none (no result: S aureus helic)
Nc1c2c(nn1-c1ccccc1)CC(=O)NC2=O	HCMV UL50-53 inh 71
CC(C)Nc1nc2c(S(=O)(=O)c3ccccc3)nnn2c2ccsc12	HCMV UL50-53 inh 37
O=C(O)c1cn(C2CC2)c2cc(N3CCNCC3)c(F)cc2c1=O	Sa growth inh 0.7! (no result: HCMV UL50-53 inh, S aureus helic)
CCc1ccc(S(=O)(=O)c2nnn3c2nc(NC(C)C)c2sccc23)cc1	none (no result: HCMV UL50-53 inh, S aureus helic)
CCOC(=O)CSc1nc(N)c2c3c(sc2n1)CC(C(C)(C)C)CC3 (centres undefined)	none (no result: Sa growth inh, S aureus helic)
Cc1ccc(Cl)cc1N1CCN(C(=O)Cn2nc(C)c3sc4ccccc4c3c2=O)CC1	none (no result: S aureus helic)
O=C(c1ccc(N2CCN(c3ccccc3F)CC2)nn1)N1CCc2ccccc21	none (no result: Sa growth inh, S aureus helic)
COC(=O)CCn1ccnc1C	none
COc1cc(C=C2C(=O)NC(=O)NC2=O)ccc1OCC(C)C	none
Nc1ccc(Cl)cc1C(=O)NCc1ccccn1	none (no result: S aureus helic)
CN(C)c1ccc(C(CNC(=O)c2ccc3c(c2)OCO3)N2CCN(c3ccccc3)CC2)cc1 (centres undefined)	none (no result: Sa growth inh, S aureus helic)
C/C(=N\NC(=O)c1cc(Br)ccc1O)c1ccccn1	Sa growth inh 3.1
Cc1ccc(CNC(=O)CSc2nnc(N3C(=O)c4ccccc4C3=O)s2)cc1	none
Cc1[nH]n(-c2cccc(Cl)c2)c(=O)c1N=O	none (no result: S aureus helic)
Oc1cc2c(cc1C(c1ccc(C(F)(F)F)cc1)N1CCN(c3ccccc3)CC1)OCO2 (centres undefined)	Sa growth inh -0.7
Cc1ccc(C(=O)CC(=O)c2ccccc2O)cc1	Sa growth inh 0.8
Cc1ccc(COc2ccc(Br)cc2C=C2C(=O)NC(=S)NC2=O)cc1	none (no result: Sa growth inh, S aureus helic)
Cc1oc2c(c1C(=O)NC1CCCCC1)C(=O)c1ccccc1C2=O	Sa growth inh 8.8
C(=N\n1cnnc1)/c1ccc(N(c2ccccc2)c2ccccc2)cc1	Sa growth inh 1.4
O=c1[nH]c2nonc2nc1Nc1ccccc1F	none
CCOc1cc(/C=C2/SC(=O)N(c3ccc(Cl)cc3)C2=O)ccc1OCC(=O)O	none (no result: Sa growth inh, S aureus helic)
Cc1ccc(NCN2C(=O)c3ccccc3C2=O)cc1	none
COc1cc(OC)c(CNc2ccc3cn[nH]c3c2)cc1Br	none
O=S(=O)(/N=C/c1c(O)ccc2ccccc12)c1cccs1	HCMV UL50-53 inh 98 (no result: Sa growth inh)
Cc1ccc(S(=O)(=O)N=S(C)(=O)c2ccc(C(F)(F)F)cn2)cc1 (centres undefined)	none (no result: S aureus helic)
Cc1ccc2snc(C(=O)N3CCN(S(=O)(=O)c4ccc(C)c(C)c4)CC3)c2c1	none (no result: Sa growth inh, S aureus helic)
Cc1oc2c(c1C(=O)N1CCCCC1)C(=O)c1ccccc1C2=O	none
O=C(NC(c1cccs1)c1ccc2cccnc2c1O)C1CCCCC1 (centres undefined)	none
Cc1ccc(-c2oc(N)c(C#N)c2-c2ccc(C)cc2)cc1	none
